Test results: ChEMBL document CHEMBL1961873, “Compounds: GSK PKIS; Assays: Nanosyn kinase panel” (2012)

Experiments:
[1] = molecular target: Ribosomal protein S6 kinase alpha-6 (Homo sapiens) (UniProt Q9UK32); conditions: at 1 µM;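 also: each value is a mean inhibition of RSK4 from a GSK PKIS panel screen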
[2] = molecular target: T1, Serine/threonine-protein kinase Sgk1 (Homo sapiens) (UniProt O00141); conditions: at 0.1 µM
T1 sequence (whole entry): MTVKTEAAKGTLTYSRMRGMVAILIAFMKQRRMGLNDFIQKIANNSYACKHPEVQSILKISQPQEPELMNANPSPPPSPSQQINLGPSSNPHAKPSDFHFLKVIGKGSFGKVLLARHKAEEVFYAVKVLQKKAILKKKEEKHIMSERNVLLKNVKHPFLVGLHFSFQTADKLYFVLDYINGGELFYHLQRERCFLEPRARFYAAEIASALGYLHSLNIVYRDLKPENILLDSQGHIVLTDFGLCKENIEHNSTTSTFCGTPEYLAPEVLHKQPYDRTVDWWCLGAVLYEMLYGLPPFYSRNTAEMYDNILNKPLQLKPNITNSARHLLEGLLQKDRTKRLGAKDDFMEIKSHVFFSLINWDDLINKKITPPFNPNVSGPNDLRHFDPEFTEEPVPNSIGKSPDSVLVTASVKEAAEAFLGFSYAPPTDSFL

[3] = molecular target: T1, Serine/threonine-protein kinase Sgk1 (Homo sapiens); conditions: at 1 µM
[4] = molecular target: T2, Serine/threonine-protein kinase Sgk2 (Homo sapiens) (UniProt Q9HBY8); conditions: at 0.1 µM
T2 sequence (whole entry): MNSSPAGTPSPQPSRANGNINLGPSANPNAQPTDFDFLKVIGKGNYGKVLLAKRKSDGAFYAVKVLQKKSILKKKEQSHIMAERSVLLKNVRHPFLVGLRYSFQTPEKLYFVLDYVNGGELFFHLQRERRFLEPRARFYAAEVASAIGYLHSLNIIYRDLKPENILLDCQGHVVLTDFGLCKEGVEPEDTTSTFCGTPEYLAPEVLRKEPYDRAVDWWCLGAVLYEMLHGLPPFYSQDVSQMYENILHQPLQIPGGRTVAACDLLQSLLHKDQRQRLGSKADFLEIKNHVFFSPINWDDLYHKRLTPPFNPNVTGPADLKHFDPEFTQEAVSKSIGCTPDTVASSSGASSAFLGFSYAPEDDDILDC

[5] = molecular target: T2, Serine/threonine-protein kinase Sgk2 (Homo sapiens); conditions: at 1 µM
[6] = molecular target: T3, Serine/threonine-protein kinase Sgk3 (Homo sapiens) (UniProt Q96BR1); conditions: at 0.1 µM
T3 sequence (whole entry): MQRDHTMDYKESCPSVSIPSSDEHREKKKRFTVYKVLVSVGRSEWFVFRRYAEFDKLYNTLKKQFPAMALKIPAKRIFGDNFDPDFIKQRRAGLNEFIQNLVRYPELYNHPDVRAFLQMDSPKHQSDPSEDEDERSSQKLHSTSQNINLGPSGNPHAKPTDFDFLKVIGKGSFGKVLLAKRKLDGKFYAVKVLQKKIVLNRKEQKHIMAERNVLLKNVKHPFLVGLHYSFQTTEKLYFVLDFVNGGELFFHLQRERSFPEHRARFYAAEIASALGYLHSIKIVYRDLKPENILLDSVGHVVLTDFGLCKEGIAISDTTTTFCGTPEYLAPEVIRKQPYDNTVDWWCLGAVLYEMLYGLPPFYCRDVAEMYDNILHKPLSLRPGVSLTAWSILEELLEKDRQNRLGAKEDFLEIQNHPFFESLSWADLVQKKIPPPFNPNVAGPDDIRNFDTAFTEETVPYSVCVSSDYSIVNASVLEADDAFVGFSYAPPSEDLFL

[7] = molecular target: T3, Serine/threonine-protein kinase Sgk3 (Homo sapiens); conditions: at 1 µM
[8] = molecular target: 5'-AMP-activated protein kinase catalytic subunit alpha-1 (Homo sapiens) (UniProt Q13131); conditions: at 0.1 µM
[9] = molecular target: 5'-AMP-activated protein kinase catalytic subunit alpha-1 (Homo sapiens) (UniProt Q13131); conditions: at 1 µM
[10] = molecular target: 5'-AMP-activated protein kinase catalytic subunit alpha-2 (Homo sapiens) (UniProt P54646); conditions: at 0.1 µM
[11] = molecular target: 5'-AMP-activated protein kinase catalytic subunit alpha-2 (Homo sapiens) (UniProt P54646); conditions: at 1 µM
[12] = molecular target: T4, NUAK family SNF1-like kinase 1 (Homo sapiens) (UniProt O60285); conditions: at 0.1 µM
T4 sequence (whole entry): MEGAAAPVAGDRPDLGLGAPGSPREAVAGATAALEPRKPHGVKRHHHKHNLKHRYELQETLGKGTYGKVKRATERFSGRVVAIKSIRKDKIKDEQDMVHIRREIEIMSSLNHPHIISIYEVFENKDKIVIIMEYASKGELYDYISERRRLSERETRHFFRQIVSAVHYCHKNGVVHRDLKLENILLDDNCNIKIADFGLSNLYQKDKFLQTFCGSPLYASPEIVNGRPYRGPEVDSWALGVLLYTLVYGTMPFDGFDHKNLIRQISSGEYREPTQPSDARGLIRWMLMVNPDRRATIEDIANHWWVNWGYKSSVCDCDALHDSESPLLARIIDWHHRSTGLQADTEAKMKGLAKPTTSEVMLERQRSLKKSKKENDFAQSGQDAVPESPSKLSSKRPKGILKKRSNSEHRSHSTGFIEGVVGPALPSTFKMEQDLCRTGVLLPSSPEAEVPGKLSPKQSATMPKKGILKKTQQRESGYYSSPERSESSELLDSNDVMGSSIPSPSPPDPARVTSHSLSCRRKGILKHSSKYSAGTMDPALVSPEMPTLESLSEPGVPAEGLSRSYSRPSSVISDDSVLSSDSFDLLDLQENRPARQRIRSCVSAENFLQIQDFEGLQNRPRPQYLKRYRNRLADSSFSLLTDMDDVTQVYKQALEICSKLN

[13] = molecular target: T4, NUAK family SNF1-like kinase 1 (Homo sapiens); conditions: at 1 µM
[14] = molecular target: T5, Serine/threonine-protein kinase BRSK1 (Homo sapiens) (UniProt Q8TDC3); conditions: at 0.1 µM
T5 sequence (whole entry): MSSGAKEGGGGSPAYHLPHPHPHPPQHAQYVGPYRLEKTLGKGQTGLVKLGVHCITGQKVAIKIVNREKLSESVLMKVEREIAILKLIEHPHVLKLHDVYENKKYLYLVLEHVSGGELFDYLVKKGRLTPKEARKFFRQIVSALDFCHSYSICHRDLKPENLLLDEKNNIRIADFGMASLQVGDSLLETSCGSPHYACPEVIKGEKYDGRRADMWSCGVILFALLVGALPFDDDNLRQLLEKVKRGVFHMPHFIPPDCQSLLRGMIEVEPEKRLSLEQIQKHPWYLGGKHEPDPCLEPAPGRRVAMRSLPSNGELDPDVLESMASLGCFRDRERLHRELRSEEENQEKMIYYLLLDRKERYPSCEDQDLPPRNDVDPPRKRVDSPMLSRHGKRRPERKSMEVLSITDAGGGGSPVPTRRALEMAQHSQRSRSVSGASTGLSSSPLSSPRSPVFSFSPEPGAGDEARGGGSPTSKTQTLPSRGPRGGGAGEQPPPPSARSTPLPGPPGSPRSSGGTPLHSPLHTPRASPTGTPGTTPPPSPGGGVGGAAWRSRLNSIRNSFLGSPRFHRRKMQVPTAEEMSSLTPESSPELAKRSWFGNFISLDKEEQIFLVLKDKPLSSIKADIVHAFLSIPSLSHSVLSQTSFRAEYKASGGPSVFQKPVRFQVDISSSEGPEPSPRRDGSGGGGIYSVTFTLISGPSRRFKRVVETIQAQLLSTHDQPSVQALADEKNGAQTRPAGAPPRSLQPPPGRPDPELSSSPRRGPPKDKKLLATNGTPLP

[15] = molecular target: T5, Serine/threonine-protein kinase BRSK1 (Homo sapiens); conditions: at 1 µM
[16] = molecular target: T6, Serine/threonine-protein kinase BRSK2 (Homo sapiens) (UniProt Q8IWQ3); conditions: at 0.1 µM
T6 sequence (whole entry): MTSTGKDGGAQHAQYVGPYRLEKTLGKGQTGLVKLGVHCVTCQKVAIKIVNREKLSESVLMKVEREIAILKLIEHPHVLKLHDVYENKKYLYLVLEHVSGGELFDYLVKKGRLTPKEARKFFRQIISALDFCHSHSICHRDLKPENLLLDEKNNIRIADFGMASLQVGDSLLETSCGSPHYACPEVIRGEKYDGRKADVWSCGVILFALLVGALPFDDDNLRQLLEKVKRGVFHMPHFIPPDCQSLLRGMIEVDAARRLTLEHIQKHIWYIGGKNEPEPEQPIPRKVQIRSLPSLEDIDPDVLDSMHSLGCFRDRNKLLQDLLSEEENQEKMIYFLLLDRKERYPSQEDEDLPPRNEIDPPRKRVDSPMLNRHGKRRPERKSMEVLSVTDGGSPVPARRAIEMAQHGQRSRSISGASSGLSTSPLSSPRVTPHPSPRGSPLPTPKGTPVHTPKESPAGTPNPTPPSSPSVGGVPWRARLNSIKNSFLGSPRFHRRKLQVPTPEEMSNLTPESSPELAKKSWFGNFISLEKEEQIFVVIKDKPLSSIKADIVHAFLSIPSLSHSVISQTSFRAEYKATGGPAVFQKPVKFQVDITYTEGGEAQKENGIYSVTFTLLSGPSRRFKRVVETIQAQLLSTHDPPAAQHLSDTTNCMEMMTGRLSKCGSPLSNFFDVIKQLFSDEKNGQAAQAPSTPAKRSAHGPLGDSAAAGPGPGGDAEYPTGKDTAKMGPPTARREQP

[17] = molecular target: T6, Serine/threonine-protein kinase BRSK2 (Homo sapiens); conditions: at 1 µM
[18] = molecular target: Calcium/calmodulin-dependent protein kinase type 1D (Homo sapiens) (UniProt Q8IU85); conditions: at 0.1 µM
[19] = molecular target: Calcium/calmodulin-dependent protein kinase type 1D (Homo sapiens) (UniProt Q8IU85); conditions: at 1 µM
[20] = molecular target: Calcium/calmodulin-dependent protein kinase type II subunit alpha (Homo sapiens) (UniProt Q9UQM7); conditions: at 0.1 µM;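 also: reported values are averages (mean inhibition of CAMK2A)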
Sequence of Calcium/calmodulin-dependent protein kinase type II subunit alpha (Homo sapiens) (Q9UQM7 whole entry): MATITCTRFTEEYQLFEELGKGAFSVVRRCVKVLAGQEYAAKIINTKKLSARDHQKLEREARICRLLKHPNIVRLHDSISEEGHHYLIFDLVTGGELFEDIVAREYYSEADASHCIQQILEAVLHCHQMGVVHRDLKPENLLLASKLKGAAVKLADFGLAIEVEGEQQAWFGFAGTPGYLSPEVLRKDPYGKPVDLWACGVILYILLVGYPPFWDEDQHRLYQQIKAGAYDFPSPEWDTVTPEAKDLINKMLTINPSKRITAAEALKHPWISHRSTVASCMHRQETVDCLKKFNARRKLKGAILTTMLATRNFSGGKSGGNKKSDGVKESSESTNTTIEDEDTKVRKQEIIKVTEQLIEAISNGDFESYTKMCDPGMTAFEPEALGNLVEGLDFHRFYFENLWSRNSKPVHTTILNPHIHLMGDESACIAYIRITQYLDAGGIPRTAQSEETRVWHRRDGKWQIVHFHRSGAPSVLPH

Sequence of 5'-AMP-activated protein kinase catalytic subunit alpha-2 (Homo sapiens) (P54646 whole entry, looked up): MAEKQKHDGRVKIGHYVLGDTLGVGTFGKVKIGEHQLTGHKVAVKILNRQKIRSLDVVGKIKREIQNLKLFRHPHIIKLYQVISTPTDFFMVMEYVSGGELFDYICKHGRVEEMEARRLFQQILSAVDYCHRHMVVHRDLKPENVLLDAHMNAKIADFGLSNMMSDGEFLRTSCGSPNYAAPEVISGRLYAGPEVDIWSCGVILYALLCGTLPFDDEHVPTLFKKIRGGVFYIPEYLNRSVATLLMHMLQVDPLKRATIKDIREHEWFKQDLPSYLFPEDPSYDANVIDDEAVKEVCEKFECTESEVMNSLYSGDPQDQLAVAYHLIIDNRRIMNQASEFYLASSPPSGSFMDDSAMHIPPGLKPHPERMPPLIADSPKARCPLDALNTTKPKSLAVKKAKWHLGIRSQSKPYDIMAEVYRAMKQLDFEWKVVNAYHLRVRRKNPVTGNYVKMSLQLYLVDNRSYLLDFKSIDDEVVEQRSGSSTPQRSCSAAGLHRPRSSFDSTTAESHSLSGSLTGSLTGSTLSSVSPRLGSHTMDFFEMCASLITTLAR
Sequence of 5'-AMP-activated protein kinase catalytic subunit alpha-1 (Homo sapiens) (Q13131 whole entry, looked up): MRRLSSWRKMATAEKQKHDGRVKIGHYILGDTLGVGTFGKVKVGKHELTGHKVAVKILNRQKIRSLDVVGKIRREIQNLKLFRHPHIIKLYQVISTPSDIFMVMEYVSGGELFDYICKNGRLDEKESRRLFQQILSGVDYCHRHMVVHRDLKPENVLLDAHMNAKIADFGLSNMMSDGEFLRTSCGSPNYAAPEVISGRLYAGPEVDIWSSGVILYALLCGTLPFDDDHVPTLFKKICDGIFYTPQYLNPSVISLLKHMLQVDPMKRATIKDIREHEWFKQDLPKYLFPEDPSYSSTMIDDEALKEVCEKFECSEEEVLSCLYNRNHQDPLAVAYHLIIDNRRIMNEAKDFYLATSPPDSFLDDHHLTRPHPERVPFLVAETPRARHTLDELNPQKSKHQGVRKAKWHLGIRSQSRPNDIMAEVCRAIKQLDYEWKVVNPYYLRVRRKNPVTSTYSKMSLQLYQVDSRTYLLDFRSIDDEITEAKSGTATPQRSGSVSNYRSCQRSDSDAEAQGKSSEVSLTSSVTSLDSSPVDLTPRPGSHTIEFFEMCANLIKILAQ
Sequence of Ribosomal protein S6 kinase alpha-6 (Homo sapiens) (Q9UK32 whole entry): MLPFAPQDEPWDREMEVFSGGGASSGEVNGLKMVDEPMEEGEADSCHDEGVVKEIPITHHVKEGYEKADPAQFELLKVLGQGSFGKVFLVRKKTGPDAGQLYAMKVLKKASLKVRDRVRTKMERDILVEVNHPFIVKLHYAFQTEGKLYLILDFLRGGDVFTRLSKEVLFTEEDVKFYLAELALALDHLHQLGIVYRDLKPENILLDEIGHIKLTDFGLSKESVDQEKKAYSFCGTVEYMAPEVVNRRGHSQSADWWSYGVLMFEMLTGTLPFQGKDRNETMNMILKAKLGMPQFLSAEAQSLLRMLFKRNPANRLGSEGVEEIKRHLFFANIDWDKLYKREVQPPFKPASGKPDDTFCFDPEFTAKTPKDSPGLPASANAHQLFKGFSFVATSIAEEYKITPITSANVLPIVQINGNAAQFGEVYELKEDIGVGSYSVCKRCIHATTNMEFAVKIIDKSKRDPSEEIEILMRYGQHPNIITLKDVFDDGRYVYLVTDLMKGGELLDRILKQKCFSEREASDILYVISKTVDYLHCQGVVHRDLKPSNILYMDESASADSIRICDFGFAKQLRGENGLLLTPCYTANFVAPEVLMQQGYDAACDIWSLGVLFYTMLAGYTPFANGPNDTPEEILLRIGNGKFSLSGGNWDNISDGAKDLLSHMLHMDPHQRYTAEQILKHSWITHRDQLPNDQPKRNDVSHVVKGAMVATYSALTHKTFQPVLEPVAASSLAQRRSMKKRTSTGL
Sequence of Calcium/calmodulin-dependent protein kinase type 1D (Homo sapiens) (Q8IU85 whole entry, looked up): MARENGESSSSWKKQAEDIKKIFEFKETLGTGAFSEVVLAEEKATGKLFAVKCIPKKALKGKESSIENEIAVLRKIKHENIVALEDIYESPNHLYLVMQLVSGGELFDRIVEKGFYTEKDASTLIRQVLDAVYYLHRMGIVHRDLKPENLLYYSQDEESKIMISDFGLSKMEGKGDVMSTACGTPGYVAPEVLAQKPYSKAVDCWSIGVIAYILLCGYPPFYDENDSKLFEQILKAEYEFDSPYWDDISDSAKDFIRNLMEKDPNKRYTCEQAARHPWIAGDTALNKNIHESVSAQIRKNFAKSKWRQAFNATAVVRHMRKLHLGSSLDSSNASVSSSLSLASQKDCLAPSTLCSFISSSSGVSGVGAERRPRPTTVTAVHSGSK

Row | Compound | inhibition [1] [%] | inhibition [2] [%] | inhibition [3] [%] | inhibition [4] [%] | inhibition [5] [%] | inhibition [6] [%] | inhibition [7] [%] | inhibition [8] [%] | inhibition [9] [%] | inhibition [10] [%] | inhibition [11] [%] | inhibition [12] [%] | inhibition [13] [%] | inhibition [14] [%] | inhibition [15] [%] | inhibition [16] [%] | inhibition [17] [%] | inhibition [18] [%] | inhibition [19] [%] | inhibition [20] [%]
1 | Fc1cccc(COc2ccc(Nc3ncnc4sc(-c5cccs5)cc34)cc2Cl)c1 | 0.4 | 1.05 | 0.86 | 0.37 | 0.66 | 0.04 | -0.58 | 0.51 | 0.48 | 2.89 | 0.62 | 4.02 | 7.65 | 0.56 | -0.44 | 0.22 | 1.9 | -1.31 | 0.18 | -3
2 | Cc1cccc(-c2n[nH]cc2-c2ccc3ncccc3n2)n1 | 1.71 | 0.86 | 1.34 | 0.23 | 0.54 | 0.78 | -0.02 | 1.82 | 0.12 | 0.85 | 1.54 | 0.78 | 4.74 | 0.22 | 1.97 | 2.17 | 2.14 | 0.56 | 1.08 | -1.03
3 | Cc1ccc(C(=O)NC2CCCCC2)cc1-c1ccc(C(=O)NCC2CC2)cc1 | 1.2 | 3.14 | 2.69 | 1.32 | -1.56 | 2.99 | 0.67 | 2.86 | 0.6 | 3.32 | 1.51 | 2.83 | 2.62 | 2.63 | 0.64 | 1.87 | -1.13 | 3.13 | 2.73 | 4.8
4 | Nc1nc(-c2ccccn2)c(-c2ccc3ncccc3n2)s1 | 0.55 | 4.14 | 2.85 | 0.04 | 1.55 | 2.89 | 1.48 | 0.55 | 2.96 | – | 3.76 | 4.24 | 5.19 | -0.41 | 2.4 | 0.9 | 3.83 | -0.97 | 0.3 | 1.9
5 | CN(C)c1cc2c(Nc3ccc4nc(Cc5ccccc5)[nH]c4c3)ncnc2cn1 | 3.9 | 3.83 | 2.79 | 2.52 | 6.52 | 3.71 | 4.16 | 4.31 | 3.22 | 4.92 | 4.85 | 0.74 | 1.76 | 3.31 | 4.38 | 3.85 | 4.52 | 1.13 | 0.72 | 4.11
6 | CNC(=O)c1cncc(/C=C/c2c(Cl)cccc2Cl)c1 | 1.63 | -0.87 | -0.45 | 0.49 | 0.48 | 1.43 | 2.18 | 2.85 | 3.59 | 6.15 | 1.77 | – | 7.27 | 4.16 | 7.3 | 1.54 | 9.33 | -0.35 | 2.1 | 3
